{"source": "PubChem BioAssay AID540277", "about": "(National Center for Advancing Translational Sciences (NCATS), 2011)", "note": "Among all 320,000 compounds or so, about 55 (0.02%) were called active. Not shown: some 3% with an inconclusive outcome. Only a selection was taken, and actives are over-represented in it overall. A number with no mark means an inactive call. No stated cut-off is given here; in the data, active means potentiation above about 80%; inconclusive means between about 30% and that limit; inactive means weaker than that.", "data": [{"biological_target": "Transient receptor potential cation channel subfamily V member 1 (Homo sapiens) (UniProt Q8NER1)", "sequence (Q8NER1 whole entry, looked up)": "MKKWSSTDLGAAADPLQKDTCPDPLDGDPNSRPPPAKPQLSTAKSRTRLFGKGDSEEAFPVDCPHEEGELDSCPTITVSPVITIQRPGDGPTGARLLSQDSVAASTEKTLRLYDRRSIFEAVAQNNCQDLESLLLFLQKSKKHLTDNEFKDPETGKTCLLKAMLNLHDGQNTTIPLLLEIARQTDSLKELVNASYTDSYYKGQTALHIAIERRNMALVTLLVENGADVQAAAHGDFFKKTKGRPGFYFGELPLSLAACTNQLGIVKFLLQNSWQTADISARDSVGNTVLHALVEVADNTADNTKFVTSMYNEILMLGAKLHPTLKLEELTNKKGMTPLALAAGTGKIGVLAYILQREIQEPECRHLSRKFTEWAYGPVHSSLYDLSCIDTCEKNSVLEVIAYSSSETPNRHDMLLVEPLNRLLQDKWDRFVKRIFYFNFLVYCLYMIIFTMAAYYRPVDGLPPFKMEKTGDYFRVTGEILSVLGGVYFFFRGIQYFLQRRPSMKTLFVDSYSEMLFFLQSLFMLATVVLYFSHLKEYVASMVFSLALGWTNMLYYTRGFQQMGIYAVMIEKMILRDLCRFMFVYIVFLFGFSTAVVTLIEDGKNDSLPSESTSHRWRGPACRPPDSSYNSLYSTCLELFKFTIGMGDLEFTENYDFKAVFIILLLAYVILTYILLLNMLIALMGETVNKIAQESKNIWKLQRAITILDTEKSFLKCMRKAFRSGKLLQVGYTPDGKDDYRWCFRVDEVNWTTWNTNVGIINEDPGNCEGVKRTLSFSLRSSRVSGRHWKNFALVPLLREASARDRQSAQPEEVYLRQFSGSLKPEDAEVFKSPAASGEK", "experiment": "HTS Assay for Compounds that Act as Potentiators of the Vanilloid Receptor 1; further: 0% is about no effect", "conditions": "TRPV1-expressing cells, Fluo-8 calcium influx, capsaicin EC20 potentiation; at 8.33 µM; hits give high values", "from_the_text": "The transient receptor potential ion channel, family V, number 1, (TRPV1) is one of the most important molecular transducers of painful stimuli and a potential target for analgesic drug development. Although recent clinical trials with orthosteric antagonists have not produced a successful drug because of a hyperthermia side effect and their tendency to block thermal noxious pain, this ion channel is undeniably well placed in the pain pathway, and the idea of blocking pain signals before they enter the CNS is an excellent concept and of proven efficacy when TRPV1 agonists are used. We propose a new approach involving allosteric modulation to impose an activity-dependent constraint within the context of inflammation and tissue damage that would alter the responsiveness of the channel in a way that an orthosteric vanilloid antagonist cannot achieve. We believe that the allosteric modulator approach has not been explored for this target. The main goal of this proposal is to identify additional, new, potent allosteric modulators of TRPV1 that can be used to investigate TRPV1 function. Our recent report provides evidence of proof of concept, but the compounds are just at the edge of utility in terms of potency. […] The question of whether they can be used as analgesic agents is complex, but if suitable compounds are identified then testing for analgesic properties will be conducted. NIH Chemical Genomics Center [NCGC] NIH Molecular Libraries Probe Centers Network [MLPCN] MLPCN Grant: MH089480-1A1 Assay Submitter (PI): Michael Iadarola, National Institute of Dental and Cranofacial Research\nUpon TRPV1 activation in TRPV1 cells, the channel opens and extracellular cations flow through the channel into the cytosol. A calcium binding dye (Fluo-8) becomes fluorescent when bound to calcium. This dye is pre-loaded into cells and is used as a marker for calcium influx. The amount of accumulated calcium is precisely quantified using the FDSS kinetic reader and the calcium dye. For the HTS assay, freshly prepared cells are plated at a density of 2000/well in 3 ul medium in 1536-well plates and cultured overnight at 35.5C. Cells will be loaded with 1 ul of the homogeneous calcium dye (ABD Bioquest) at room temperature for 40 to 90 minutes. Plates will be loaded into the FDSS kinetic reader and a 1 sec / cycle for 10 second baseline signal will be measured. Compound library will then be added with a pintool at 23 nl and measured kinetically for 3 minutes. This portion of the read is considered the agonist portion of the screen. Following the 3 minutes of incubation, an on board pipettor will deliver 1 ul of capsaicin for a final concentration equal to the EC20. Signal will be measured kinetically for an additional 2 minutes. This portion of the read is considered the allosteric enhancer portion of the screen. The FDSS reader has a standard filter set capable of measuring calcium bound Fluo-8 (ex=480 and em=520 nm).", "units": {"potentiation": "%"}, "values": [{"smiles": "O=C(COC(=O)c1c(Cl)cccc1Cl)Nc1cccc(S(=O)(=O)NC2=NCCCCC2)c1", "potentiation": 4.82}, {"smiles": "CC(C(=O)Nc1ccc(S(=O)(=O)N2CCCC2)cc1)N(C)Cc1ccc(F)cc1", "note": "(stereo not given)", "potentiation": -18.2}, {"smiles": "CC1(C)O[C@@H]2[C@H](O1)[C@@H](COS(=O)(=O)O)O[C@H]2n1cnc2c(=O)[nH]cnc21", "potentiation": 8.79}, {"smiles": "CCN(CC(=O)Nc1ccc(OC)cc1)C(=O)c1ccc(Cl)c(S(=O)(=O)N2CCCC2)c1", "potentiation": 0.452}, {"smiles": "Cc1ccc(NC(=O)Cn2c(C)csc2=O)cc1", "potentiation": 15}, {"smiles": "CCOC(=O)c1sc(=NC(=O)/C=C/c2cccs2)n(C)c1C", "potentiation": -3.16}, {"smiles": "O=C(CCNC(=O)c1ccc(Cl)cc1)NC1CCCc2ccccc21", "note": "(stereo not given)", "potentiation": 27}, {"smiles": "COc1ccccc1NC(=O)COC(=O)COc1ccccc1F", "potentiation": 3.99}, {"smiles": "CCN(CC(=O)NCc1cccs1)C(=O)/C=C/c1ccc(C)cc1", "potentiation": -0.0424}, {"smiles": "CC(C)n1ncc2c(C(=O)NCc3ccccc3CN(C)C)cc(C3CC3)nc21", "potentiation": 3.73}, {"smiles": "CCN(CC)c1ccc(NC(=O)CN2C(=O)NC3(CCc4ccccc43)C2=O)cc1", "note": "(stereo not given)", "potentiation": -5.69}, {"smiles": "COc1cccc(NC(=O)COC(=O)/C=C/c2ccco2)c1", "potentiation": 11}, {"smiles": "COCCn1c(C)cc(C(=O)CSc2nnc(C3CC3)n2C2CC2)c1C", "potentiation": -2.92}, {"smiles": "COc1ccc(CCNC(=O)COc2ccc3c(c2)OCO3)cc1", "potentiation": 18.8}, {"smiles": "COC(=O)c1cc(Oc2ccc(S(=O)(=O)N3CCOCC3)cc2[N+](=O)[O-])cc(C(=O)OC)c1", "potentiation": 10.8}, {"smiles": "CC1CCc2sc(C(=O)NCC(c3ccco3)N3CCCCC3)cc2C1", "note": "(stereo not given)", "potentiation": -4.62}, {"smiles": "COc1ccc(-c2cc3ncccc3cn2)cc1", "potentiation": -0.0866}, {"smiles": "CC(=O)Nc1ccc(Nc2cc(C)nc(Nc3ccc(NC(C)=O)cc3)n2)cc1", "potentiation": 13.9}, {"smiles": "O=c1ccc2c(-c3ccccc3S(=O)(=O)O)c3ccc(O)c(O)c3oc-2c1O", "potentiation": 12.9}, {"smiles": "O=C(COC(=O)Cc1ccccc1F)NCCc1ccccc1", "potentiation": -16}]}]}
